Source: PubChem BioAssay (NCATS)
Records with an inconclusive call do not appear. The source made the active and inactive calls. Unless noted, the call rests on the fitted dose curve; in most records, active means well fitted curve in the direction sought with a large enough effect; inconclusive means small, poorly fitted or top-dose-only effect, or another doubt; inactive means no such curve, though single readings can be large; an effect the other way counts as inactive or inconclusive.

Legend:
[1] = target: Cytochrome P450 2C9 (Homo sapiens) (UniProt P11712); test: qHTS for inhibitors of CYP2C9 against the NCATS DSHEA and TCM libraries (AID 1919973);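 further: luminogenic pro-luciferin CYP2C9 substrate turned into luciferin with NADPH regeneration; on the % scale 0 is the no-effect control and ±100 the full control effect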
Chain of Cytochrome P450 2C9 (Homo sapiens) (P11712 whole entry, looked up, canonical isoform): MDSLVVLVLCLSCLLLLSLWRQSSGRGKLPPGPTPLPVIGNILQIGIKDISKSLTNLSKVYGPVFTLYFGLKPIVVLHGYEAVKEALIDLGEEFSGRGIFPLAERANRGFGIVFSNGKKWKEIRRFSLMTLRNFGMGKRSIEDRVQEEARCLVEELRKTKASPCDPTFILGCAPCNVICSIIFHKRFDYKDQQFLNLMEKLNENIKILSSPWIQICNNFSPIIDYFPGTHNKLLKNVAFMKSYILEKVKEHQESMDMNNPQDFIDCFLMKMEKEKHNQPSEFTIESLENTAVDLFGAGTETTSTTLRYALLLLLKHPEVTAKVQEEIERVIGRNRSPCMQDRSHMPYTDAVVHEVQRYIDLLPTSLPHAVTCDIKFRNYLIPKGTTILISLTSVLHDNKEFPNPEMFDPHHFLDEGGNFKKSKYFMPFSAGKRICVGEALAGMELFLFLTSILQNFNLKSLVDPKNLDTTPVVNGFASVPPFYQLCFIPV
In short: (§1)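 Concentration-response screening with isoform-matched pro-luciferin substrates. The CYP reaction was initiated by NADPH regenerating solution and ran 30-45 min in darkness at room temperature.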

[2] = target: Cytochrome P450 2C19 (Homo sapiens) (UniProt P33261); test: qHTS for inhibitors of CYP2C19 against the NCATS DSHEA and TCM libraries (AID 1919974);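 further: luminescence from luciferin released by CYP2C19 oxidation of a pro-luciferin substrate; on the % scale 0 is the no-effect control and ±100 the full control effect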
Chain of Cytochrome P450 2C19 (Homo sapiens) (P33261 whole entry, looked up): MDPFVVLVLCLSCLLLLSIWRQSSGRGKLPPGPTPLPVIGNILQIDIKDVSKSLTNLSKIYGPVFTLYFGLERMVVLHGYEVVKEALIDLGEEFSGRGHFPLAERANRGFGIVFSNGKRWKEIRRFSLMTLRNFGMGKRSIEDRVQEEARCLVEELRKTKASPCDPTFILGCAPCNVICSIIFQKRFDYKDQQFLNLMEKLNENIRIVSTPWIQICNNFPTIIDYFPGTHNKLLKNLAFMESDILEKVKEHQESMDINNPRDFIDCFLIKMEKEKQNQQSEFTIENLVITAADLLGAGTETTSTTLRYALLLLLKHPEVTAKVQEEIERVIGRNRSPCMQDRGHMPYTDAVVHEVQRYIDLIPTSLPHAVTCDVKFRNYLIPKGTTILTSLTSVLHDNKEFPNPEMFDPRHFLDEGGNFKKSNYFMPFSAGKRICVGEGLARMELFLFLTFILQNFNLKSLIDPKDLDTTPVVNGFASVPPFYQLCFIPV
In short: as §1

[3] = target: Cytochrome P450 1A2 (Homo sapiens) (UniProt P05177); test: qHTS for inhibitors of CYPIA2 against the NCATS DSHEA and TCM libraries (AID 1919976);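 further: light from luciferin formed by CYP1A2 from a pro-luciferin substrate; on the % scale 0 is the no-effect control and ±100 the full control effect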
Chain of Cytochrome P450 1A2 (Homo sapiens) (P05177 whole entry, looked up): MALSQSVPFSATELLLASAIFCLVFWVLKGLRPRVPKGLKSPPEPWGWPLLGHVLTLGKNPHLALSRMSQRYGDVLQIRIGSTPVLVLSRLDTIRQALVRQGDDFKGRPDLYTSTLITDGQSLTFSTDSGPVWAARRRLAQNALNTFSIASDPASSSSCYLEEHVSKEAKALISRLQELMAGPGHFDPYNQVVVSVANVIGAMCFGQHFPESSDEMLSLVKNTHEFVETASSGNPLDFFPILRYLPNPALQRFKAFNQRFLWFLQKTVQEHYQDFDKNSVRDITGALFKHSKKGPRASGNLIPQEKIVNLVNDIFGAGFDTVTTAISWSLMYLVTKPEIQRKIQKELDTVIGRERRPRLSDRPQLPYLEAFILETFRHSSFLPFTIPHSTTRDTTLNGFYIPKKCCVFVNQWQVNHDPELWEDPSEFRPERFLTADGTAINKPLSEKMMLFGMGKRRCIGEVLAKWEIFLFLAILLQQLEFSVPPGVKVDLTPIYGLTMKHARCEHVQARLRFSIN
In short: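 Enzyme and pro-luciferin substrate, or substrate alone as no-enzyme background, are pre-incubated with test samples for 15 min at room temperature. NADPH regeneration system (1x final) initiates a 30-45 min dark reaction; luciferase detection reagent follows before luminescence reading.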

[4] = qHTS drug screen for cell cycle checkpoint inhibitors in PARPi-resistant BRCA-mutant ovarian cancer cell lines. (AID 1963452; calls by dose curve; further: potency means the concentration at half of the fitted maximal effect); conditions: PEO1/OlaR viability, CellTiter-Glo luminescence, 96 h
In short: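 PEO1, PEO4 and PEO1/OlaR ovarian cancer cells, 600 per well, exposed 96 h at 37C to a dilution series. Viability read by CellTiter-Glo luminescence, normalized to DMSO and empty wells; activity summarized as Z-AUC.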

[5] = qHTS profiling for inhibitors of Plasmodium falciparum proliferation (AID 504749); further: nearly all actives have a fitted effect of over 60% in size; further: potency means the concentration at half of the fitted maximal effect;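 on activity, negative = inhibition: 0% = DMSO vehicle and full inhibition = artemisinin control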; conditions: P. falciparum in erythrocytes, SYBR Green DNA, 72 h
In short: (§2)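 Each compound contacts P. falciparum-infected red blood cells for 72 h at 37 C; lysis buffer (Tris, EDTA, saponin, Triton X, SYBR Green I) is added and fluorescence measured next morning; values normalized to controls.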

[6] = system: 3D7; test: as above; conditions: P. falciparum in erythrocytes, SYBR Green DNA, 72 h; series mostly up to 28.7 µM
In short: as §2

[7] = system: 7G8; test: as above; conditions: P. falciparum in erythrocytes, SYBR Green DNA, 72 h; series mostly up to 28.7 µM
In short: as §2

[8] = system: AS120; test: as above; conditions: P. falciparum in erythrocytes, SYBR Green DNA, 72 h; series mostly up to 28.7 µM
In short: as §2

[9] = system: AA1029; test: as above; conditions: P. falciparum in erythrocytes, SYBR Green DNA, 72 h; series mostly up to 28.7 µM
In short: as §2

[10] = at 12.8 µM (top of the series), parasite line A
[11] = at 12.8 µM (top of the series), parasite line B
[12] = at 28.7 µM (top of the series), parasite line A
[13] = at 28.7 µM (top of the series), parasite line B

CCCCCCCCCCCCCCCCCC(=O)O
inactive: outcome [1] | outcome [2] | outcome [3]

COc1cccc2c1C(=O)c1c(O)c3c(c(O)c1C2=O)C[C@@](O)(C(=O)CO)CC3OC1CC(N2CCOC(OC)C2)C(O)C(C)O1 (stereo partly drawn)
active: Potency [4] 0.0078 µM

CCCCC/C=C\C/C=C\C/C=C\C/C=C\CCCC(=O)NCC(=O)O
inactive: activity, negative = inhibition ([5]; at 2.67 µM (top of the series), parasite line A) -21.1% | activity, negative = inhibition ([5]; at 2.67 µM (top of the series), parasite line B) 4.55%

CNC(C)(C)Cc1ccccc1
inactive: activity, negative = inhibition [5, 10] 5.96% | activity, negative = inhibition [5, 11] 5.61%

O=c1oc2ccccc2c(O)c1Cc1c(O)c2ccccc2oc1=O
inactive: activity, negative = inhibition [5, 10] 7.78% | activity, negative = inhibition [5, 11] 2.51%

COc1ccc2c(c1)C13CCCC[C@@H]1C(C2)N(C)CC3 (stereo partly drawn)
active: Potency [7] 4.47 µM
inactive: activity, negative = inhibition [5, 12] 4.6% | activity, negative = inhibition [5, 13] -5.63% | Potency [6] | Potency [8]

NC(=O)CS(=O)C(c1ccccc1)c1ccccc1 (stereo not drawn)
inactive: activity, negative = inhibition [5, 12] 11.3% | activity, negative = inhibition [5, 13] 9.97% | Potency [6] | Potency [9] | Potency [8]

Cc1nnc2n1-c1ccc(Cl)cc1C(c1ccccc1)=NC2
inactive: activity, negative = inhibition [5, 12] -6.67% | activity, negative = inhibition [5, 13] 6.11% | Potency [9] | Potency [8]

O=C1Nc2ccc(Cl)cc2C(c2ccccc2)=NC1O (stereo not drawn)
inactive: activity, negative = inhibition [5, 12] -1.71% | activity, negative = inhibition [5, 13] 3.16% | Potency [6] | Potency [7] | Potency [9] | Potency [8]

CCCC(C)(COC(N)=O)COC(N)=O
inactive: activity, negative = inhibition [5, 12] 5.3% | activity, negative = inhibition [5, 13] 9.68% | Potency [6] | Potency [7] | Potency [9] | Potency [8]

C=C(C)[C@H]1CN[C@H](C(=O)O)[C@H]1CC(=O)O
inactive: activity, negative = inhibition [5, 12] 3.91% | activity, negative = inhibition [5, 13] 11.4% | Potency [6] | Potency [9] | Potency [8]

CN1C(=O)C(O)N=C(c2ccccc2)c2cc(Cl)ccc21 (stereo not drawn)
inactive: activity, negative = inhibition [5, 12] 4.85% | Potency [6] | Potency [7] | Potency [9] | Potency [8]

CCC1(CC)C(=O)C=CNC1=O
inactive: activity, negative = inhibition [5, 12] 10.7% | activity, negative = inhibition [5, 13] 6.45% | Potency [6] | Potency [7] | Potency [9] | Potency [8]

O=C1c2ccccc2C(=O)c2ccccc21
active: Potency [7] 5.01 µM
inactive: activity, negative = inhibition [5, 12] -2.68% | activity, negative = inhibition [5, 13] 6.43% | Potency [9] | Potency [8]

CN1C(=O)NC(=O)C(C)(C2=CCCCC2)C1=O (stereo not drawn)
inactive: activity, negative = inhibition [5, 13] 7.06% | Potency [6] | Potency [7] | Potency [9] | Potency [8]

COc1c2c(cc3c1OCO3)CCN(C)C2
inactive: activity, negative = inhibition [5, 10] 4.79% | activity, negative = inhibition [5, 11] 6.97% | Potency [6] | Potency [7] | Potency [9] | Potency [8]

CN1C[C@H](C(=O)N[C@]2(C)O[C@@]3(O)[C@@H]4CCCN4C(=O)[C@H](Cc4ccccc4)N3C2=O)C=C2c3cccc4[nH]cc(c34)C[C@H]21
active: Potency ([5]; parasite line A) 1.41 µM | Potency ([5]; parasite line B) 1.58 µM | Potency [6] 0.891 µM | Potency [7] 0.0794 µM | Potency [9] 1 µM | Potency [8] 0.562 µM

NNc1ccccc1
inactive: activity, negative = inhibition [5, 12] 7.49% | Potency [6] | Potency [7] | Potency [9] | Potency [8]

CCCCCCCCCC(=O)O[C@H]1CC[C@H]2[C@@H]3CCC4=CC(=O)CC[C@@H]4[C@H]3CC[C@]12C
inactive: activity, negative = inhibition [5, 12] 6.57% | activity, negative = inhibition [5, 13] 11.7% | Potency [6] | Potency [7] | Potency [9] | Potency [8]

CC(C)(C)NCC(O)c1cc(Cl)c(N)c(C(F)(F)F)c1 (stereo not drawn)
inactive: Potency [6]
active: Potency ([5]; parasite line A) 14.1 µM | Potency ([5]; parasite line B) 4.47 µM | Potency [7] 4.47 µM | Potency [9] 7.94 µM | Potency [8] 5.62 µM

CN1CCC(O)(c2ccc(F)cc2)C(C(=O)c2ccc(F)cc2)C1 (stereo not drawn)
inactive: activity, negative = inhibition [5, 12] -7.61% | activity, negative = inhibition [5, 13] -4.09% | Potency [6] | Potency [7] | Potency [9] | Potency [8]

COC1CC(=C(c2cccs2)c2cccs2)C[N+](C)(C)C1 (stereo not drawn)
active: Potency ([5]; parasite line A) 3.98 µM | Potency ([5]; parasite line B) 4.47 µM | Potency [6] 11.2 µM | Potency [7] 10 µM | Potency [9] 12.6 µM | Potency [8] 15.8 µM

CCCCCCC(=O)CCCCCC/C=C/C[C@@H](O)[C@H](O)[C@@](N)(CO)C(=O)O
inactive: activity, negative = inhibition [5, 12] 16.1% | activity, negative = inhibition [5, 13] 7.92% | Potency [6] | Potency [7] | Potency [9] | Potency [8]

Nc1ccc([As](=O)(O)O)cc1
inactive: activity, negative = inhibition [5, 12] -20% | activity, negative = inhibition [5, 13] -5.31% | Potency [6] | Potency [9] | Potency [8]

NCCc1ccc(O)cc1
inactive: activity, negative = inhibition [5, 12] 8.86% | activity, negative = inhibition [5, 13] 7.85% | Potency [6] | Potency [7] | Potency [9] | Potency [8]

O=C1OC(c2ccc(O)c(S(=O)(=O)O)c2)(c2ccc(O)c(S(=O)(=O)O)c2)c2c(Br)c(Br)c(Br)c(Br)c21
inactive: activity, negative = inhibition [5, 12] 4.12% | activity, negative = inhibition [5, 13] 7.49% | Potency [6] | Potency [7] | Potency [9] | Potency [8]

CC(C)(C)NCC(O)c1ccccc1Cl (stereo not drawn)
active: Potency [7] 11.2 µM
inactive: activity, negative = inhibition [5, 12] -1.78% | Potency [6]

O=c1[nH]oc2c1CCNC2
inactive: activity, negative = inhibition [5, 12] 3.02% | activity, negative = inhibition [5, 13] 15.3% | Potency [6] | Potency [7] | Potency [9] | Potency [8]

Oc1ccc(Cl)cc1
inactive: activity, negative = inhibition [5, 12] 0.659% | activity, negative = inhibition [5, 13] -12.9% | Potency [6] | Potency [7] | Potency [9] | Potency [8]

O=C1c2ccccc2C(=O)C1C(=O)C(c1ccccc1)c1ccccc1
inactive: activity, negative = inhibition [5, 12] 4.21% | activity, negative = inhibition [5, 13] -28% | Potency [9]

c1ccc2c(c1)sc1ccccc12
inactive: activity, negative = inhibition [5, 12] -4.2% | Potency [6] | Potency [7] | Potency [9] | Potency [8]

CC(C)=CC1C(C(=O)OCN2C(=O)C3=C(CCCC3)C2=O)C1(C)C (stereo not drawn)
inactive: activity, negative = inhibition [5, 12] 4.58% | activity, negative = inhibition [5, 13] 1.1% | Potency [6] | Potency [7] | Potency [9] | Potency [8]

O=C(N/N=C/c1ccc([N+](=O)[O-])o1)c1cc([N+](=O)[O-])cc([N+](=O)[O-])c1O
active: Potency ([5]; parasite line A) 0.447 µM | Potency ([5]; parasite line B) 0.0708 µM | Potency [6] 0.891 µM | Potency [9] 0.1 µM | Potency [8] 0.141 µM
inactive: Potency [7]

COP(=S)(OC)SCN1C(=O)c2ccccc2C1=O
inactive: activity, negative = inhibition [5, 12] 6.4% | activity, negative = inhibition [5, 13] 1.71% | Potency [6] | Potency [7] | Potency [9] | Potency [8]

NC(=O)c1cc([N+](=O)[O-])cc([N+](=O)[O-])c1
active: Potency ([5]; parasite line A) 7.94 µM
inactive: activity, negative = inhibition [5, 13] -21.3% | Potency [9] | Potency [8]

CCOC(=O)CC(SP(=S)(OC)OC)C(=O)OCC (stereo not drawn)
inactive: activity, negative = inhibition [5, 12] 10.2% | activity, negative = inhibition [5, 13] -3.96% | Potency [6] | Potency [7] | Potency [9] | Potency [8]

Cc1ncsc1CCCl
inactive: activity, negative = inhibition [5, 12] 12% | activity, negative = inhibition [5, 13] 0.0082% | Potency [6] | Potency [7] | Potency [9] | Potency [8]

C=CCN1C[C@H](C)N([C@H](c2ccc(C(=O)N(CC)CC)cc2)c2cccc(OC)c2)C[C@H]1C
active: Potency ([5]; parasite line A) 10 µM | Potency [7] 5.01 µM

Clc1cccc(SC2CCNCC2)n1
inactive: activity, negative = inhibition [5, 12] 12.4% | activity, negative = inhibition [5, 13] 2.53% | Potency [6] | Potency [9] | Potency [8]

COC(=O)C(c1ccccc1)C1CCCCN1 (stereo not drawn)
inactive: activity, negative = inhibition [5, 12] 10.8% | activity, negative = inhibition [5, 13] 13.8% | Potency [6] | Potency [9] | Potency [8]

COP(=S)(OC)Oc1ccc(SC)c(C)c1
inactive: activity, negative = inhibition [5, 12] 8.16% | activity, negative = inhibition [5, 13] 12.2% | Potency [6] | Potency [7] | Potency [9] | Potency [8]

Clc1ccc(C(c2ccc(Cl)cc2)C(Cl)(Cl)Cl)cc1
active: Potency [7] 8.91 µM
inactive: activity, negative = inhibition [5, 12] 4.12% | Potency [9] | Potency [8]

CN1C(=O)CC(=O)N(c2ccccc2)c2cc(Cl)ccc21
inactive: activity, negative = inhibition [5, 12] 1.1% | activity, negative = inhibition [5, 13] -1.48% | Potency [6] | Potency [7] | Potency [9] | Potency [8]

C[C@]12CC[C@@H]3c4ccc(OC(=O)N(CCCl)CCCl)cc4CC[C@H]3[C@@H]1CC[C@@H]2O
inactive: activity, negative = inhibition [5, 12] 15.2% | activity, negative = inhibition [5, 13] 2.03% | Potency [6] | Potency [7] | Potency [9] | Potency [8]

O=C1CN=C(c2ccccc2)c2cc([N+](=O)[O-])ccc2N1
inactive: activity, negative = inhibition [5, 12] 0.461% | activity, negative = inhibition [5, 13] 15.1% | Potency [6] | Potency [7] | Potency [9] | Potency [8]
